In the library only some 3.6% were active in any assay of this set; here they are far more common.
esBAF inh: SWI/SNF esBAF complex inhibition | mouse ES cells, Bmi1-luciferase knock-in reporter, 24 h; 100% = twice the neutral-well signal | reporter increase, % at 12.5 µM | actives 2% (n = 350,000); in the data active = activation above about 40%;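 also: a rise in the Bmi1 reporter signal indicates esBAF inhibition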
A3G deaminase: inhibitors of human APOBEC3G DNA deaminase. AID 493012. Q9HC16. actives 0.28% (n = 330,000). recombinant A3G, ssDNA deamination FAM/TAMRA fluorescence. inhibition, % at 20 µM;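 active = inhibition of at least 40% at 20 µM, with no more than 30% in the related APOBEC3A deaminase screen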
MITF TRPM1 HTS: activators of MITF-driven TRPM1 promoter activity in SK-MEL-5 cells; activation, % at 12.5 µM; AID 588334; actives 0.75% (n = 300,000); SK-MEL-5 TRPM1-promoter luciferase, 24 h; % of positive control, neutral wells = 0;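 active = mean activation of at least 80% with every replicate also reaching 80%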
A3A deaminase: human APOBEC3A DNA deaminase inhibition | recombinant A3A, FAM/TAMRA ssDNA deamination fluorescence | inhibition, % at 20 µM | actives 0.41% (n = 330,000);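 active = at least 40% inhibition at 20 µM here, with at most 30% in a related deaminase screen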
PHOSPHO1 block: blocks human PHOSPHO1 phosphatase activity. Q8TCT1. recombinant PHOSPHO1, absorbance phosphatase assay. inhibition, % at 13.3 µM. actives 1.1% (n = 290,000). AID 1565; in the data active = inhibition above about 60%
Target sequence (Q8TCT1 whole entry, looked up): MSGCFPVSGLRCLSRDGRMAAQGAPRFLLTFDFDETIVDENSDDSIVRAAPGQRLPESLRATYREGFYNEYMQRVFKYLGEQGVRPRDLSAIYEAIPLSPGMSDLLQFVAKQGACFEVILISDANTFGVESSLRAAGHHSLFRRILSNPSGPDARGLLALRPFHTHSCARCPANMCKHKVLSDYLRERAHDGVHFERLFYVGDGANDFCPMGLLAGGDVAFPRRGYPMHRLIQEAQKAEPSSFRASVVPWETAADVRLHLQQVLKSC
Wnt bcat act: Wnt/beta-catenin pathway activation; Wnt/beta-catenin reporter cell assay, activator, plate reader; activation, % at 9.35 µM; actives 1.2% (n = 300,000); AID 743398; in the data active = activation above about 30%, passing the limit was not always enough
A3G conf: APOBEC3G (human) deaminase inhibition, confirmed; shares compounds with A3G deaminase; recombinant A3G ssDNA deaminase, UDG/FAM-TAMRA fluorescence; inhibition, % at 20 µM; actives 72% (n = 890); AID 493152;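 active = inhibition reaching a set limit in any replicate at 20 µM, the limit being 80% of the first screen's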
UDG A3G counter: inhibits E. coli UDG, flagging false APOBEC3G inhibitors | inhibition, % at 20 µM | shares compounds with A3G deaminase | UDG counterscreen, FAM/TAMRA oligo fluorescence | 710 tested, under 10 active;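 active = compounds giving 40% or more inhibition at 20 µM in any one of the three replicates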;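 also: inhibitors lower the FAM signal released by uracil excision and alkaline cleavage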
Target sequence (P12295 whole entry, looked up): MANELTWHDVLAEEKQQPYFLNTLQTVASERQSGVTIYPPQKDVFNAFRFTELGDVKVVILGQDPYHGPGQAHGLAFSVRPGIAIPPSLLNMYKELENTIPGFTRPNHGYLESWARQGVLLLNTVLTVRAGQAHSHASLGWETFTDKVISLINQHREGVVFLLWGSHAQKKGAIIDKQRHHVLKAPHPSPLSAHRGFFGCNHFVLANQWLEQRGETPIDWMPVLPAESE
A number is an active result.

Results for CCC(=O)N1C[C@@H]2[C@H](c3ccccc31)[C@@H](CO)N2C(=O)CC1CC1 ?
esBAF inh: inactive

Results for COc1ccc(NC2=NCCCCC2)cc1 ?
esBAF inh: inactive; A3G deaminase: inactive; MITF TRPM1 HTS: inactive; A3A deaminase: inactive; PHOSPHO1 block: inactive; Wnt bcat act: inactive

Results for CC(C)c1ccc(NNC(=O)C2CCC2)cc1 ?
esBAF inh: inactive; A3G deaminase: 50; A3A deaminase: inactive; PHOSPHO1 block: inactive; Wnt bcat act: inactive; A3G conf: inactive

What do the screens show for `CCN(CC)C(=O)CSc1nc2c(sc(=S)n2-c2ccccc2)c(=O)n1-c1ccccc1OC`?
esBAF inh: inactive; A3G deaminase: inactive; MITF TRPM1 HTS: inactive; A3A deaminase: inactive; PHOSPHO1 block: inactive; Wnt bcat act: inactive

What do the screens show for `O=C(Nc1nc(-c2cccnc2)cs1)c1cccc([N+](=O)[O-])c1`?
esBAF inh: inconclusive; A3G deaminase: inactive; MITF TRPM1 HTS: inactive; A3A deaminase: inactive; PHOSPHO1 block: inactive; Wnt bcat act: inactive

How did S=c1nc[nH]c2c1[nH]c1ccccc12 do in these assays?
A3G deaminase: 48; MITF TRPM1 HTS: inactive; A3A deaminase: inactive; PHOSPHO1 block: inactive; A3G conf: 71; UDG A3G counter: inactive

What do the screens show for `CN(C)c1ccc(/C=N/n2c(-c3cccnc3)n[nH]c2=S)cc1`?
A3G deaminase: 45; MITF TRPM1 HTS: inactive; A3A deaminase: inactive; PHOSPHO1 block: inactive; A3G conf: 83; UDG A3G counter: inactive

How did COc1ccccc1NS(=O)(=O)c1cc(NC(=O)c2sccc2C)ccc1N1CCCC1 do in these assays?
esBAF inh: inactive; A3G deaminase: 42; MITF TRPM1 HTS: inactive; A3A deaminase: inactive; PHOSPHO1 block: inactive; Wnt bcat act: inactive; A3G conf: active; UDG A3G counter: inactive

How did CC(=O)NCCC(=O)Nc1nc(-c2c[nH]c3ccccc23)cs1 do in these assays?
esBAF inh: inactive; A3G deaminase: 79; MITF TRPM1 HTS: inactive; A3A deaminase: inactive; PHOSPHO1 block: inactive; Wnt bcat act: inactive; A3G conf: inactive; UDG A3G counter: inactive

Results for CO[C@@H]1CN(C)C(=O)c2ccc(NC(=O)C3CCCC3)cc2OC[C@@H](C)N(C(C)=O)C[C@H]1C ?
esBAF inh: inactive

How did Clc1ccccc1-c1nnc2sc(CCc3ccccc3)nn12 do in these assays?
esBAF inh: inactive; A3G deaminase: 63; MITF TRPM1 HTS: inactive; A3A deaminase: inactive; PHOSPHO1 block: 63; Wnt bcat act: inactive; A3G conf: 51; UDG A3G counter: inactive

What do the screens show for `COc1cccc(/C=N/n2c(-c3n[nH]c4c3CCC4)n[nH]c2=S)c1O`?
esBAF inh: inactive; A3G deaminase: 66; MITF TRPM1 HTS: inactive; A3A deaminase: inactive; PHOSPHO1 block: inactive; Wnt bcat act: inactive; A3G conf: 82; UDG A3G counter: inactive

Results for S=c1[nH]nc(-c2ccccn2)n1/N=C/c1ccccc1 ?
A3G deaminase: 46; MITF TRPM1 HTS: inactive; A3A deaminase: inactive; PHOSPHO1 block: inactive; Wnt bcat act: inactive; A3G conf: 78; UDG A3G counter: inactive

What do the screens show for `COc1ccc(C(=O)NNC(=S)NC(=O)c2cccnc2)cc1`?
A3G deaminase: inactive; MITF TRPM1 HTS: inactive; A3A deaminase: inactive; PHOSPHO1 block: inactive; Wnt bcat act: inactive

How did O=S(=O)(c1cccc(-c2n[nH]c(=S)n2Cc2ccccc2)c1)N1CCOCC1 do in these assays?
esBAF inh: inactive; A3G deaminase: 46; MITF TRPM1 HTS: inactive; A3A deaminase: inactive; PHOSPHO1 block: inactive; Wnt bcat act: inactive; A3G conf: 72; UDG A3G counter: inactive

What do the screens show for `Cc1csc2c(=O)sc(NC(=O)c3ccc(F)cc3Cl)nc12`?
esBAF inh: inactive; A3G deaminase: inactive; A3A deaminase: inactive; PHOSPHO1 block: inactive; Wnt bcat act: inactive

Results for CCC1=C/C(=C/c2sc3ccccc3[n+]2CC)CC(C)(C)C1 ?
A3G deaminase: inactive; MITF TRPM1 HTS: inactive; A3A deaminase: inactive; PHOSPHO1 block: inactive; Wnt bcat act: inactive

What do the screens show for `COc1ccccc1-c1nnc(SCc2ccccn2)n1C`?
esBAF inh: inactive; A3G deaminase: inactive; MITF TRPM1 HTS: inactive; A3A deaminase: inactive; PHOSPHO1 block: inactive

How did CCN1/C(=C\C=C(C(C)=O)C(C)=O)Sc2ccccc21 do in these assays?
A3G deaminase: inactive; MITF TRPM1 HTS: inactive; A3A deaminase: inactive; PHOSPHO1 block: inactive; Wnt bcat act: inactive

Results for O=[N+]([O-])c1cc(-n2cnnn2)ccc1N1CCC(Cc2ccccc2)CC1 ?
esBAF inh: inactive; A3G deaminase: inactive; MITF TRPM1 HTS: inactive; A3A deaminase: inactive; PHOSPHO1 block: inactive

Results for COc1ccc(C(CC(=O)Nc2nccs2)C(C)C)cc1 (stereo not drawn) ?
esBAF inh: inactive; A3G deaminase: inactive; MITF TRPM1 HTS: inactive; A3A deaminase: inactive; PHOSPHO1 block: inactive; Wnt bcat act: inactive

Results for CCOC(=O)c1sc2nc(C3CC3)cc(-c3ccc(F)cc3)c2c1N ?
esBAF inh: inactive; A3G deaminase: inactive; MITF TRPM1 HTS: inactive; A3A deaminase: inactive; PHOSPHO1 block: inactive; Wnt bcat act: inactive

Results for CN(C)S(=O)(=O)c1cccc(-n2sc3ccccc3c2=O)c1 ?
esBAF inh: inactive; A3G deaminase: 85; MITF TRPM1 HTS: inactive; A3A deaminase: inactive; PHOSPHO1 block: inactive; Wnt bcat act: inactive; A3G conf: 93; UDG A3G counter: inactive

How did Cc1cc(C)c2c(=O)n(CC(=O)N3CCC(Cc4ccccc4)CC3)sc2n1 do in these assays?
A3G deaminase: 43; A3A deaminase: inactive; PHOSPHO1 block: inactive; A3G conf: 58

How did Cc1cccc(N2CCN(C(=S)c3ccc([N+](=O)[O-])cc3)CC2)c1 do in these assays?
A3G deaminase: 55; MITF TRPM1 HTS: inactive; A3A deaminase: inactive; PHOSPHO1 block: inactive; Wnt bcat act: inactive; A3G conf: 44; UDG A3G counter: inactive

How did C(=N\NC1=Nc2cccc3cccc1c23)/c1ccccc1 do in these assays?
A3G deaminase: 40.5; MITF TRPM1 HTS: inactive; A3A deaminase: inactive; PHOSPHO1 block: inactive; A3G conf: inactive

Compound activity as filed in PubChem.
